Results on six compounds are retold here after PubChem BioAssay.

In assay [1] the target is Albumin (Bos taurus) (UniProt P02769). The assay is described as follows: compounds binding labelled BSA control protein – biochemical, small-molecule microarray, Alexa647 label, 635/667 nm fluorescence, artefact control for SMM control protein annotation, profiling panel (AID 1118).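 Further: score merges 667 nm emission intensity and signal-to-noise per printed compound spot.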 The following applies: BSA-A647 binding, fluorescence 635 nm, higher = more signal.
Assay [2] can be described thus: probe aXIP binding to arrayed compounds – biochemical, NeuroSMM set, 635/667 nm fluorescence, primary screen (AID 1119).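 Further: probe is the protein aXip251-270 applied at 1 µg/mL to compound-printed slides; binding of probe to printed compounds measured as 667 nm fluorescence plus signal to noise.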 Conditions: small-molecule microarray, higher = more signal, called active from +8 up or from −8 down.
Assay [3] in a line: probe aNOTCH3 binding on compound microarray – biochemical, small-molecule microarray, 635/667 nm fluorescence, primary screen (AID 1120).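 Further: probe is a biotin-tagged antibody raised against NOTCH3 rather than NOTCH3 protein; score merges spot fluorescence near 667 nm with spot signal to noise.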 Conditions: higher = more signal.
A short description of assay [4]: probe aNOTCH2 binding on compound microarray – biochemical, small-molecule microarray, 635/667 nm fluorescence, primary screen (AID 1121).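 Further: score merges feature fluorescence read at 667 nm with its signal to noise.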 The following applies: higher = more signal.
The target of assay [5] is Carbonic anhydrase 2 (Homo sapiens) (UniProt P00918). Put plainly: compounds binding carbonic anhydrase 2 – biochemical, small-molecule microarray, Alexa647-labelled CAII, profiling panel (AID 1122). The following applies: CAII-A647 binding fluorescence, higher = more signal.
A short description of assay [6]: COS7 lysate on small-molecule microarray, probe aHis, 635 nm (AID 1123).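 Further: z-score combines 667nm fluorescence intensity with signal-to-noise per printed compound spot.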 Conditions: COS7 cell lysate, fluorescence, higher = more signal.
The nature of assay [7]: probe aLAP1 signal on lysate-treated microarray – cell lysate, small-molecule microarray, COS7 lysate, primary screen (AID 1124).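 Further: lysate comes from COS7 cells expressing LAP1 and is applied at 0.3 µg/mL; score merges spot fluorescence near 667 nm with signal-to-noise over triplicate slides.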 Conditions: probe aLAP1, fluorescence, higher = more signal.
The test system of assay [8] is Sam68 (KHDRBS1). The assay is described as follows: compounds binding KHDRBS1 protein – biochemical, small-molecule microarray, 635 nm fluorescence, primary screen (AID 1125).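 Further: score merges 667 nm channel intensity with signal to noise over triplicate slides.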 Conditions: higher = more signal.
Assay [9] deals with Chordin-like protein 2 (CHRDL2). Put plainly: compounds binding chordin-like 2 – biochemical, small-molecule microarray, 635 nm fluorescence, primary screen (AID 1126).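 Further: printed compound slides probed with Chrdl2 protein at 4 µg/mL for 1 h at 4 C; score merges 667 nm emission intensity with signal to noise over three replicate slides.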 Conditions: fluorescence 635 nm, higher = more signal.
The target in assay [10] is Concanavalin-A (Canavalia ensiformis) (UniProt P02866). Put plainly: compounds binding concanavalin A lectin – biochemical, small-molecule microarray, Alexa647 label, 635 nm, artefact control for SMM control protein annotation, primary screen (AID 1127).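 Further: z combines 667 nm emission intensity with signal-to-noise across three replicate slides.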 The following applies: ConA-A647 binding fluorescence, higher = more signal.
Assay [11] in a line: compounds binding Alexa647 anti-His antibody – biochemical, small-molecule microarray, 635 nm fluorescence, artefact control for SMM control protein annotation, primary screen (AID 1128).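 Further: score merges feature fluorescence with signal-to-noise for each printed compound spot.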 Conditions: higher = more signal.
In assay [12] the test system is Human papillomavirus type 1a E7 protein (residues 1-88). Put plainly: HPV1a E7 small-molecule binders, primary screen, biochemical, small-molecule microarray, residues 1-88, 635 nm (AID 1129). The following applies: small-molecule microarray binding, fluorescence 635 nm; higher = more signal.
For assay [13], the target named is Focal adhesion kinase 1 (Homo sapiens) (UniProt Q05397). Put plainly: PTK2 protein binding on printed compound slides – biochemical, small-molecule microarray, 635/667 nm fluorescence, BSA, DTT, primary screen (AID 1130).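 Further: composite of spot emission at 667 nm and signal to noise over triplicate slides.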 The following applies: 635 nm fluorescence, higher = more signal.
In assay [14] the test system is Fibrinogen (Alexa647-labelled). Put plainly: Alexa647-fibrinogen binding to printed small molecules – biochemical, small-molecule microarray, 635/667 nm fluorescence, artefact control for SMM control-protein annotation, profiling panel (AID 1131).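 Further: z-score merges 667 nm fluorescence with per-spot signal-to-noise over triplicate slides.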 Conditions: fibrinogen-A647 binding fluorescence, higher = more signal.
For assay [15], the target named is Follistatin (Homo sapiens) (UniProt P19883). Put plainly: FST protein binding to printed compounds – biochemical, small-molecule microarray, 635/667 nm fluorescence, primary screen (AID 1132). The following applies: 635 nm fluorescence, higher = more signal.
The target of assay [16] is Fibroblast growth factor 2 (Homo sapiens) (UniProt P09038). Put plainly: basic fibroblast growth factor binding to printed compounds – biochemical, small-molecule microarray, 635/667 nm fluorescence, primary screen (AID 1133). Conditions: FGF2, fluorescence 635/667, higher = more signal.
The nature of assay [17]: JC-1 mitochondrial potential readout, lung cancer cells – cell-based, A549, JC-1 fluorescence, basal, 24 h, 100 nL, profiling panel (AID 1138).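 Further: A549 lung adenocarcinoma cells under basal conditions with no added stimulus; test concentration not given here.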 The following applies: higher = more signal.
Assay [18] deals with Lefty1. Put plainly: Lefty1 protein binding to printed compounds – biochemical, small-molecule microarray, 635/667 nm fluorescence, primary screen (AID 1139). The following applies: fluorescence 635/667, higher = more signal.
For assay [19], the system named is wheat germ agglutinin (Triticum aestivum), Alexa647-labelled. The assay is described as follows: Alexa647-WGA lectin binding to printed small molecules – biochemical, small-molecule microarray, 635/667 nm fluorescence, artefact control for SMM control-protein annotation, profiling panel (AID 1140).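 Further: score merges 667 nm feature emission with signal to noise over triplicate slides.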 Conditions: WGA-A647 binding, 635 nm fluorescence, higher = more signal.

Assay [20] has as its target Luciferin 4-monooxygenase (Photinus pyralis) (UniProt P08659). The assay is described as follows: inhibition of purified Photinus pyralis luciferase – biochemical, luminescence, purified enzyme, 2006 set, primary screen (AID 1141).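 Further: cell-free assay with purified firefly luciferase at 100 ng per well in PBS; test concentration not given here.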 The following applies: purified firefly luciferase, SteadyGlo luminescence, 30 min; higher = more signal, called active from +8 up or from −8 down.

Calls of active or inactive are those of the source.

Follistatin (Homo sapiens), sequence (P19883 whole entry, looked up): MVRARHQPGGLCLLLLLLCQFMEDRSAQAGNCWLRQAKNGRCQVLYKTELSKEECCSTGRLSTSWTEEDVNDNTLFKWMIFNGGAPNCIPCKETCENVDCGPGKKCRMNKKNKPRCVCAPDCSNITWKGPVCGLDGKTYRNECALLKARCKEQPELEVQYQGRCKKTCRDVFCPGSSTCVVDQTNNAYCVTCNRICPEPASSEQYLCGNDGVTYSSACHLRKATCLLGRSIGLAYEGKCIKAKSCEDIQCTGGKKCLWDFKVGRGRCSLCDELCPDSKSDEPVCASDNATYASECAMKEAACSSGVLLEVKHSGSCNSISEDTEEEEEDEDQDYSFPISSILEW
Concanavalin-A (Canavalia ensiformis), sequence (P02866 whole entry, looked up): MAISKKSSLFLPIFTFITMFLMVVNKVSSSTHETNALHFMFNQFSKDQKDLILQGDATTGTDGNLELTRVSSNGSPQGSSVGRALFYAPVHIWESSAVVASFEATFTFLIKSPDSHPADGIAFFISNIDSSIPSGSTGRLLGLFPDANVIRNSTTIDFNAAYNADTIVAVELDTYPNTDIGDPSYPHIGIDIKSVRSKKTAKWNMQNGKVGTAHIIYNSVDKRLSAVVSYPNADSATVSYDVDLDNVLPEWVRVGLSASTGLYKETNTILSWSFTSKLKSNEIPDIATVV
Focal adhesion kinase 1 (Homo sapiens), sequence (Q05397 whole entry, looked up): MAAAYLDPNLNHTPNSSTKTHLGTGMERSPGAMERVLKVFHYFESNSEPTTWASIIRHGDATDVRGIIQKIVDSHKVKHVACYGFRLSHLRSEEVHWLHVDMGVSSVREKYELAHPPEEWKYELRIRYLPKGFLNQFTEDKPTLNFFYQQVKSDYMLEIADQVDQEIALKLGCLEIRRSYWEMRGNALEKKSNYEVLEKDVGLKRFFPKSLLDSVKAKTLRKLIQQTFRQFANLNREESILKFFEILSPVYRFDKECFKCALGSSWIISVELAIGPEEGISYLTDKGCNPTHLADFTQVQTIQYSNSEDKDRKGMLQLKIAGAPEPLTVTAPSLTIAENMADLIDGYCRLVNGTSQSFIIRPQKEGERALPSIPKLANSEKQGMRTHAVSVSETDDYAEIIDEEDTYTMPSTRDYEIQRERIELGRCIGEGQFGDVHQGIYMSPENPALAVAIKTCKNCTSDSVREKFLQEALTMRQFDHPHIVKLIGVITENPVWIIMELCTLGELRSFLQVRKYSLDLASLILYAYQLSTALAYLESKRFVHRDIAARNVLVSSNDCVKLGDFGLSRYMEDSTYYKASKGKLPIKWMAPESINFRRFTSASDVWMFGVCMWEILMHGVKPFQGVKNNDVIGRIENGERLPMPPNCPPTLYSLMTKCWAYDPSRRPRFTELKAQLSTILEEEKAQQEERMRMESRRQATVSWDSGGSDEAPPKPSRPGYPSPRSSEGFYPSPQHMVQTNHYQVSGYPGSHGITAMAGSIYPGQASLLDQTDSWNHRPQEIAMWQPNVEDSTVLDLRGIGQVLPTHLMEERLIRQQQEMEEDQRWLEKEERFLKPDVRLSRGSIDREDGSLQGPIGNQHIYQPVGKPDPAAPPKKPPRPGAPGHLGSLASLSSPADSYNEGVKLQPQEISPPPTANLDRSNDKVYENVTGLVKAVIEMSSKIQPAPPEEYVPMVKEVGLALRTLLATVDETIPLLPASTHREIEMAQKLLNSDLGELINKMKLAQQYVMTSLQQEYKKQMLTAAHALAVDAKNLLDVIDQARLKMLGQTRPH
Albumin (Bos taurus), sequence (P02769 whole entry, looked up): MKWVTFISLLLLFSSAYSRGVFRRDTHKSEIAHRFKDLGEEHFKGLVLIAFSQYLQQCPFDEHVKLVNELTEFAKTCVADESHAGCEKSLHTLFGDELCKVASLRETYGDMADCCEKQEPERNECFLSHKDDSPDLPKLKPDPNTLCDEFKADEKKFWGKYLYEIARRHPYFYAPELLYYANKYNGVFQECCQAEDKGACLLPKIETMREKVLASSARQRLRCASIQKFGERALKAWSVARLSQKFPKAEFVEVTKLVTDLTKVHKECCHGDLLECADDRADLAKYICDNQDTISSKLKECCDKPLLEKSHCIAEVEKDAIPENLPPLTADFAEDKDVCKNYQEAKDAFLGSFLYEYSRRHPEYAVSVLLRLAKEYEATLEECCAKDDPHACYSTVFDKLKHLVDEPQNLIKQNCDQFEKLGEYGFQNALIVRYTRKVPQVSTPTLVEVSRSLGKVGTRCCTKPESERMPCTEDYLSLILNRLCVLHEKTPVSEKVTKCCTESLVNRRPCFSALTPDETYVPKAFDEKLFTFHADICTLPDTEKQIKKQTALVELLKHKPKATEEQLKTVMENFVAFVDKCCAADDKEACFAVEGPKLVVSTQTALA
Fibroblast growth factor 2 (Homo sapiens), sequence (P09038 whole entry, looked up): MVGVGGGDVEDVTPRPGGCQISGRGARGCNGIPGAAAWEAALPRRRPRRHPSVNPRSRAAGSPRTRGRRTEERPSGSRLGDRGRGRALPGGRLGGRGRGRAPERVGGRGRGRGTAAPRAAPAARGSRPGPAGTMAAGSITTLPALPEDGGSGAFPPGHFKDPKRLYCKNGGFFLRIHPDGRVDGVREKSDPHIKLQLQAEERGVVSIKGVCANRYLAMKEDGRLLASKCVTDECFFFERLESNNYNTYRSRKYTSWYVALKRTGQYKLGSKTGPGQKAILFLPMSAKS
Luciferin 4-monooxygenase (Photinus pyralis), sequence (P08659 whole entry, looked up): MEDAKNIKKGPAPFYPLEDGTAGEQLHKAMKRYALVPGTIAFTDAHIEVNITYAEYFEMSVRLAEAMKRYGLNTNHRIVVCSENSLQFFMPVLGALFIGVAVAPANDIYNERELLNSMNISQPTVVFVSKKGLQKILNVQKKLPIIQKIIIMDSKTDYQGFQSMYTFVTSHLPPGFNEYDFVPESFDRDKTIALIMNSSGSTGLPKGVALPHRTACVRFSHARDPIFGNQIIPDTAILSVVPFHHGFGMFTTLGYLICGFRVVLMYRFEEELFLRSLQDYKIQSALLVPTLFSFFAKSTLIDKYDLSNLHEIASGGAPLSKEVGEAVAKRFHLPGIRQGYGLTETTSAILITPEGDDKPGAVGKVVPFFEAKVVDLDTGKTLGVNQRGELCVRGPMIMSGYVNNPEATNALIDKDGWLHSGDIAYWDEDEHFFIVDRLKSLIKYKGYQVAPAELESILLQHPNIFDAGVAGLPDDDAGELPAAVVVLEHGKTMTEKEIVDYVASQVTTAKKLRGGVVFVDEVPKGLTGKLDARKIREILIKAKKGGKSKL

Consider `C=CCNC(=O)[C@@H]1[C@H]2C(=O)O[C@H](c3ccccc3)[C@H](c3ccccc3)N2[C@H](c2ccc(O)cc2)[C@@]12C(=O)Nc1ccc(C#CCC(C(=O)OC)C(=O)OC)cc12`, for which the composite z-score in assay [1] is 0.0825; in [3], -0.0647; in assay [4], -0.0907; in [5] it was 0.336; in assay [6] it was 1.52; in [7] it was 0.123. Also, the composite z-score in assay [8] was 1.33; in assay [9] it was 0.231; in assay [10], 0.933; in assay [11], -0.414; in [12], 1.2; in assay [13], 0.267. Further, the composite z-score is 0.0847 in [14]; 1.24 in [15]; 0.464 in assay [16]; 0.147 in assay [18]; 0.0307 in [19]. The composite Z-score in [2] is -0.136 (inactive). The z-score in assay [17] was -1.22; in assay [20], -0.108 (inactive).
For the compound `CCCC=C(CCC)[C@@H](NC(=O)CCc1ccccc1)c1ccc(C(F)(F)F)cc1`, the composite z-score is 0.964 in assay [1]; 0.265 in [3]; -0.0095 in assay [4]; 0.58 in [5]; 2.82 in assay [6]; 0.0364 in assay [7]. Besides, the composite z-score is 1.27 in [8]; -0.153 in assay [9]; 1.1 in assay [10]; 0.608 in assay [11]; 1.16 in [12]; 0.398 in assay [13]. Further, the composite z-score was 0.973 in assay [14]; 0.809 in assay [15]; 0.94 in assay [16]; 0.17 in [18]; 0.71 in [19]. In addition, the composite Z-score in [2] is -0.1 (inactive). In addition, the z-score in assay [17] was 3.02; in assay [20], 1.31 (inactive).
For the compound `NC(=O)[C@@H]1[C@H]2C(=O)O[C@H](c3ccccc3)[C@H](c3ccccc3)N2[C@H](c2ccc(OCCO)cc2)[C@@]12C(=O)Nc1ccc(C#CCCO)cc12`, the composite z-score is 0.629 in assay [1]; -0.12 in assay [3]; -0.0681 in assay [4]; 0.407 in assay [5]; 0.661 in assay [6]; 0.959 in [7]. Moreover, the composite z-score in assay [8] was 0.837; in assay [9], -0.178; in [10], 0.557; in assay [11] it was 2.24; in assay [12], 0.988; in assay [13], 0.215. The composite z-score in assay [14] was 0.639; in assay [15], 0.89; in assay [16] it was 0.396; in [18], -0.143; in assay [19], 0.659. In addition, in assay [2], the composite Z-score was 0.238 (inactive). Besides, the results for the z-score in [17] and in assay [20] were -0.399 and -2.01 (inactive), respectively.
Regarding `COCCOC(=O)N1C(=O)[C@@]2(c3cc(C#CC4=CCCCC4)ccc31)[C@H](C(=O)N1CCCCCCC1)[C@H]1C(=O)O[C@H](c3ccccc3)[C@H](c3ccccc3)N1[C@@H]2c1ccc(OCCO)cc1`, the composite z-score is -0.0202 in assay [1]; 0.677 in [3]; 0.0424 in [4]; 0.399 in assay [5]; 0.387 in [6]; 0.722 in assay [7]. Besides, the composite z-score in assay [8] is 0.865; in assay [9], 0.652; in [10] it was 1.11; in assay [11] it was 0.119; in [12], 1.13; in assay [13], 0.605. Besides, the composite z-score in assay [14] worked out at 0.806; in [15], 1.23; in assay [16], 0.426; in assay [18], 0.79; in assay [19], 0.956. Moreover, in [2], the composite Z-score is 0.196 (inactive). The z-score in [17] was -1.22; in [20], -0.866 (inactive).
With `O=C1O[C@H](c2ccccc2)[C@H](c2ccccc2)N2[C@H]1[C@@H](C(=O)N1CCCCCCC1)[C@]1(C(=O)Nc3ccc(C#CC4(O)CCCCCC4)cc31)[C@H]2c1ccccc1OCCO`, the composite z-score in assay [1] stood at 0.573; in [3], 2.18; in [4], 1.13; in assay [5] it was 1.02; in assay [6], 5.1; in [7] it was 1.42. The composite z-score in assay [8] is 1.34; in [9], 1.73; in assay [10] it was 0.952; in [11], 2.25; in [12] it was 1.35; in assay [13], 3.94. Besides, the composite z-score in assay [14] came to 0.713; in assay [15], 1.62; in [16], 0.121; in assay [18], 1.92; in assay [19] it was 1.71. The composite Z-score in [2] is 9.08 (active). Besides, the z-score in [17] was 0.589; in assay [20] it was 1.03 (inactive).
As for `C=C(C(=O)CC[C@@H](OC(=O)c1ccccc1-c1ccccc1C(=O)O)c1ccccc1OCCO)C(C)C`, the composite z-score in assay [1] is 0.287; in assay [3], -0.0111; in assay [4], -0.108; in assay [5] it was 0.734; in assay [6], 0.418; in assay [7], 0.175. Besides, the composite z-score in assay [8] is 1.21; in [9], 0.935; in [10], 0.866; in assay [11], -0.186; in assay [12], 1.23; in [13] it was 0.183. The composite z-score in [14] was found to be 0.532; in assay [15] it was 1.46; in assay [16], 1.77; in [18], 1.58; in assay [19], 0.109. Also, the composite Z-score in assay [2] is -0.28 (inactive). The z-score in [17] was -0.0391; in [20] it was -0.679 (inactive).
